In PubChem BioAssay (NCI):
Where “and” joins values, the source holds several entries; their conditions need not be identical. Equal values may be shown once. Compounds without any hit were thinned out: in the full panel of roughly 83,000, 20% have a hit.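 How to read the values: 0–100, growth inhibition (40 = 60% inhibited); 0, no net growth; -100 to 0, cell death (-40 = 40% of starting cells died; -100 = all dead).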 Calls of active or inactive are those of the source. Rule for the calls: active = growth percent below 10; inactive = the rest.

tested on: MDA-MB-468 breast; test: NCI-60 one-dose screen, 48 h (100 = growth as untreated, 0 = no growth, -100 = all killed); conditions: 10 µM unless noted

Which growth does the source give for `COc1ccccc1CNCCCN1C(=O)c2ccc3c4c(ccc(c24)C1=O)C(=O)N(CCCNCCCCNCCCCN)C3=O` here?
Its growth is -47% (active).

With `COc1cc2oc3cc(C)oc(=O)c3c2cc1OC` as the molecule, how does the growth read?
The growth was 91% (inactive).

For `COc1ccc(C(C)=C(c2ccc(OCCN3CCCCCC3)cc2)c2ccc(OCCN3CCCCCC3)cc2)cc1`, which growth is on record?
Its growth is -69.5% (active).

With `O=C(Cc1ccccc1Nc1c(Cl)cccc1Cl)NN1C(=O)/C(=C/c2ccc(Br)cc2)SC1=S` as the molecule, how does the growth read?
Its growth is 97% (inactive).

For `O=C1C(Nc2ccc(Cl)cc2)=C(I)C(=O)c2ncccc21`, which growth is on record?
The growth was -72.3% (active).

With `C=C(C)[C@@H]1CCC[C@]2(COS(=O)(=O)c3ccc(C)cc3)CC[C@]3(C)[C@@H](CC[C@@H]4[C@@]5(C)CCCNC(C)(C)[C@@H]5CC[C@]43C)[C@@H]12` as the molecule, how does the growth read?
The growth was -78.2% (active).

With `O=c1cc(/C(=C2/C=CC=N2)c2ccc[nH]2)c2cc(Cl)ccc2o1` as the molecule, how does the growth read?
The growth was 2.6% (active).

With `Nc1ncnc2c1C(c1ccc([N+](=O)[O-])cc1)c1sc3c(F)cccc3c1O2` (configuration not stated) as the molecule, how does the growth read?
The growth was -15% (active).

Which growth does the source give for `CS(=O)(=O)Nc1cc(-c2ccc3ncnc(Nc4ccc(F)c(Cl)c4)c3c2)ccc1Cl` here?
The growth was -32% (active).

For `O=C(c1ccc(Cl)cc1)N1CCCCC1`, which growth is on record?
The growth was 101% (inactive).

`CC1(c2ccccc2Cl)NC(=O)NC1=O` (configuration not stated) was tested. Which growth did it give?
Its growth is 96.7% (inactive).

How did the growth turn out when `CCCCN(CCCC)CCCCCCCCCCO` was run?
The growth was 99.8% (inactive).

With `CCOC(=O)Nc1ccc2c3c(cccc13)-c1ccccc1-2` as the molecule, how does the growth read?
The growth was -11.5% (active).

How did the growth turn out when `Clc1ccc2c(c1)N(c1ncnc3ccc(-c4cnc5[nH]ncc5c4)cc13)CC2` was run?
Its growth is 3.65% (active).

Which growth does the source give for `CCc1ccc2c(c1)N(CCO)C1=C(C(=O)OC1)C2c1ccccc1` (configuration not stated) here?
Its growth is 104% (inactive).

Which growth does the source give for `CCCCCCCCNC(=O)c1ccc(Cn2c(CCCC)nc3c(N)nc4ccccc4c32)cc1` here?
Its growth is -72.6% (active).

Which growth does the source give for `CCCCCCCCC(=O)OCCCC(CCC(CCC1CCCO1)OC(=O)CCCCCCCC)OC(=O)CCCCCCCC` (configuration not stated) here?
Its growth is 111% (inactive).

For `Cc1cc(C)c(C(=O)OC(C)CNC2CCCCC2)c(C)c1` (configuration not stated), which growth is on record?
The growth was 103% (inactive).

`CCN1CCN(Cc2ccc(C(=O)Nc3ccc(C)c(Oc4ccc(-c5[nH]nc6ncnc(N)c56)cc4)c3)cc2C(F)(F)F)CC1` was tested. Which growth did it give?
Its growth is 118% (inactive).

`COc1cc(-c2nn(-c3cccc(NC(=O)NCCNC(=O)c4ccccc4)c3)cc2-c2ccncc2)ccc1Cl` was tested. Which growth did it give?
Its growth is 12.1% (inactive).

`COc1ccc(-c2nc(-c3ccccc3)c(-c3ccccc3)n2C2CC2)cc1OC1CCCCC1` was tested. Which growth did it give?
The growth was 58.8% (inactive).

Which growth does the source give for `O=[N+]([O-])c1ccc(/C(=C/c2ccccc2)[n+]2ccccc2)cc1` here?
Its growth is 101% (inactive).

Which growth does the source give for `N#Cc1c(-c2cccs2)cc(-c2cnccn2)nc1SCC(=O)N/N=C/c1ccc(Cl)cc1` here?
Its growth is 108% (inactive).

`Cn1[nH]cc(/C=N/C(N)=O)c1=O` was tested. Which growth did it give?
The growth was 119% (inactive).

For `COc1cc(F)c(F)c(Nc2ccc(I)cc2F)c1NS(=O)(=O)C1(C[C@H](O)CO)CC1`, which growth is on record?
Its growth is 67.4% (inactive).

`CCOC(=O)C(C(=O)OCC)C(c1ccccc1)N1CCN(c2ccccc2)CC1` (configuration not stated) was tested. Which growth did it give?
Its growth is 108% (inactive) and 103% (inactive).

For `CC(=O)O[C@H]1C[C@@]2(C)[C@@H](C[C@@H](O)[C@H]3[C@@]4(C)CC[C@H](N5CCCC5)[C@@H](C)[C@@H]4CC[C@@]32C)/C1=C(\CCC=C(C)C)C(=O)O`, which growth is on record?
Its growth is 94.6% (inactive).

For `Cc1ccccc1C[P+](c1ccccc1)(c1ccccc1)c1ccccc1`, which growth is on record?
Its growth is -17.6% (active).

How did the growth turn out when `O=C1CC(c2ccc3c(c2)OCO3)c2ncn(-c3ccc(Cl)cc3)c2N1` (configuration not stated) was run?
Its growth is 13% (inactive).

How did the growth turn out when `CS(=O)(=O)c1nccc(-c2c(-c3ccc(F)c(OCCc4ccccc4)c3)nc3sccn23)n1` was run?
The growth was -83.4% (active).

How did the growth turn out when `C=C1C(=O)O[C@H]2[C@H]1CC/C(COC(=O)c1ccc3ccccc3c1)=C\CC[C@@]1(C)O[C@@H]21` was run?
Its growth is -57.9% (active).

`O=C(CSc1nnc(-c2ccc(Cl)cc2)o1)c1ccccc1` was tested. Which growth did it give?
The growth was 97.1% (inactive).

Which growth does the source give for `COc1cc2cc3c(nc2cc1OC)CCN3Cc1ccc(NC(=O)Nc2ccc(F)cc2F)cc1` here?
The growth was 45.6% (inactive).

`CNC(=O)c1cc(Oc2ccc3nc(NC(=O)Nc4ccc(C(F)(F)F)cc4)sc3c2)ccn1` was tested. Which growth did it give?
Its growth is 49.9% (inactive).

Which growth does the source give for `O=C1C2=C(C(=O)c3c(O)ccc(O)c31)N(c1cccnc1)Cc1ccccc1O2` here?
Its growth is -6.39% (active).

Which growth does the source give for `CCn1c(Sc2nnc(NC(C)=O)s2)nc2c1c(=O)n(C)c(=O)n2C` here?
Its growth is 87.5% (inactive).

With `CCCCCC#CC(=O)O` as the molecule, how does the growth read?
Its growth is 108% (inactive).
